# HepG2 tox: HepG2 cytotoxicity, counter-screen for TGF-b inhibitors. HepG2 CAGA-GFP viability, ATP luminescence, 18 h. Potency, µM (doses to about 46.1 µM), inactives show at the highest dose activity change, negative = cytotoxicity, most hits filed as cytotoxic. hit rate 0.76% among 410,000
#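 CellTiter-Glo luminescence gave cytotoxicity after 18 hours at 37 degrees C. The cells were HepG2 CAGA-GFP in 1% FBS DMEM, stimulated with 500 pg/mL TGF-beta after compound addition. %Activity was normalised to no-cell wells (complete cell-killing) and DMSO (no toxicity), and curves were fitted and classified.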
# ATXN viability: viability counter-screen for ATXN expression inhibitors | S2 cells (HEK-293 line with an ATXN2-luciferase reporter) viability, CellTiter-Fluor protease fluorescence, 24 h | Potency, µM (highest dose often 56.7 µM), actives largely listed as cytotoxic | hit rate 0.49% among 400,000; note: nearly all actives have a fitted effect of over 40% in size
# ATXN2 expr inh: inhibitors of ATXN2 expression; HEK-293 ATXN2-luciferase reporter, luminescence, 24 h; Potency, µM (top dose mostly 57 µM), inactives show at the highest dose activity change, negative = inhibition, most hits filed as inhibitors; hit rate 0.72% among 360,000; note: % is set by controls: 0 for no effect and ±100 for the full control effect; nearly all actives have a fitted effect of over 55% in size
#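 qHTS (up to 57 uM final) was run with 24 h compound exposure of reporter cells at 37 °C. Each well was multiplexed: SteadyGlo luminescence measured ATXN2-luciferase expression after a fluorogenic Gly-Phe-AFC viability readout (25 uM final).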
# TGFb SMAD3 inh: blocks TGF-b signaling; hit rate 1.2% among 410,000; Potency, µM (highest dose often 46.1 µM), for the others: at the top dose activity, negative = inhibition, hits mostly inhibitors; HepG2 CAGA-GFP TGF-b/SMAD3 reporter, GFP fluorescence, 18 h; TGF-beta stimulated, 500 pg/mL final; AID 588855; note: % is set by controls: 0 for no effect and ±100 for the full control effect; nearly all actives have a fitted effect of over 65% in size
#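 HEPG2 CAGA-GFP cells (1000/well, DMEM with 1% FBS) were pre-incubated 2 h at 37 degrees C, given compound by pin tool, then stimulated with TGF-beta at 500 pg/mL final for 18 h before per-cell GFP fluorescence imaging.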
# HT1080 IDH1KD tx: HT-1080 IDH1 knockdown cell toxicity (counter line). HT-1080 IDH1 knockdown viability, ATP luminescence, 48 h. Potency, µM (top dose mostly 46.1 µM), for inactives: top-dose activity, negative = toxicity, usual class: cytotoxic. hit rate 2% among 360,000. AID 686971;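 note: 0% = DMSO wells and -100% = cell-free medium wells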
#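 Using the IDH1-knockdown HT-1080 line run in the same batch and compound series as the NT line, viability after 48 h at 37 °C was determined by CellTiter-Glo luminescence and expressed as % activity.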
# HT1080NT lethal: kills 2HG-producing HT-1080-NT fibrosarcoma cells; hit rate 1.6% among 360,000; HT-1080-NT fibrosarcoma viability, CellTiter-Glo ATP luminescence, 48 h; Potency, µM (top dose mostly 46.1 µM), inactives show top-dose activity, negative = less viability, hits mostly cytotoxic; AID 686970;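 note: NT is the 2HG producing partner of a matched IDH1 knockdown line; 0% = DMSO-treated cells and -100% = media-only wells without cells; nearly all actives have a fitted effect of over 55% in size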
#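 HT-1080-NT fibrosarcoma cells (2HG-overproducing), 750 cells/well in RPMI with 5% FBS, dosed after 2 h and incubated 48 h at 37C. CellTiter-Glo luminescence normalized to DMSO and no-cell wells; concentration-response curves fitted and classed.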
# * marks the source's active call; other numbers are inactive results; i = inactive; ? = inconclusive; · = not tested or not shown. Only some compounds are listed: those with a hit (about 3.8% of all), similar ones and a draw of the others. Calls come from the whole dose curve; as a rule, active = well fitted curve in the direction sought with a large enough effect; inconclusive = small, poorly fitted or top-dose-only effect, or another doubt; inactive = no such curve, though single readings can be large; an effect the other way counts as inactive or inconclusive. Potency is the fitted concentration of half-maximal effect.
SMILES,HepG2 tox,ATXN viability,ATXN2 expr inh,TGFb SMAD3 inh,HT1080 IDH1KD tx,HT1080NT lethal
Cc1nn(-c2ccccc2)c(Cl)c1C(=O)N1CCN(c2ncnc3c2cnn3-c2ccccc2)CC1,-11%,·,18µM*,?,?,21µM*
Cc1occc1C(=O)Nc1cccc(-c2nc(CNC(=O)c3cc(-c4ccccc4)n[nH]3)c(C)o2)c1,·,i,·,·,·,·
O=[N+]([O-])c1ccc(COc2cccc(CN3CCCC3)c2)cc1,-35%,i,1%,-18%,1%,7%
CN(C)CCCN(C(=O)c1ccc(S(=O)(=O)N2CCc3ccccc3C2)cc1)c1nc2ccc(F)cc2s1,-89%,?,?,?,16µM*,?
COc1ccc(-n2c(SCC(=O)Nc3nnc(C)s3)nc3c([nH]c4ccccc43)c2=O)cc1,-9%,·,·,4%,·,·
COC(=O)/C=C\C(=O)OC,·,i,7%,·,·,·
Cc1c(CCOC(=O)CC23CC4CC(CC(C4)C2)C3)sc[n+]1CC(=O)c1ccccc1,-109%,·,-58%,?,?,-22%
CN1CCc2c(sc3c2C(=O)NC(c2cn(Cc4ccccc4)c4ccccc24)N3)C1 (stereo not drawn),-54%,i,?,1.3µM*,-17%,-1%
COc1ccc(C(=O)Nc2cccc(C(=O)OCc3cc(=O)n4nc(C5CC5)sc4n3)c2)cc1,-32%,?,-8%,-3%,·,·
c1c2c(cc3sc(N4CCCCC4)nc13)OCO2,10µM*,?,21%,?,-29%,?
O=c1[nH]c(CN2CCN(c3ccc(O)cc3)CC2)nc2scc(-c3ccc(Cl)cc3)c12,1%,i,·,?,21µM*,?
Cc1ccc(-c2noc(CCCC(=O)Nc3cccnc3)n2)cc1,-27%,?,?,7%,23µM*,-1%
COC(=O)c1ccccc1N(C)S(=O)(=O)c1cc2c3c(c1)CC(=O)N3CCC2,2%,i,0%,-24%,·,·
Cc1cnc(NC(=O)c2cc3c(C)nn(-c4ccccc4)c3s2)s1,-10%,i,14%,-8%,?,11µM*
C/C(Cn1nnc([N+](=O)[O-])n1)=N\NC(=O)c1ccccc1,-49%,?,-15%,11µM*,?,?
CCOc1cc(Br)c(C=O)cc1OCC,3%,?,-27%,-21%,33µM*,26µM*
CC(C)CN(C[C@H](O)[C@H](Cc1ccccc1)NC(=O)O[C@H]1CCOC1)S(=O)(=O)c1ccc(N)cc1,·,·,-3%,·,·,·
C=C(C)[C@@H]1CC[C@]2(C)CC[C@]3(C)[C@H](CC[C@@H]4[C@@]5(C)CC[C@H](O)C(C)(C)[C@H]5CC[C@]43C)[C@@H]12,·,·,5%,·,·,·
CN(C(=O)c1ccccc1Cl)C1CCCCC1,0%,i,9%,17%,-2%,17%
COCC1CCCN(Cc2cn(Cc3ccccc3)nc2-c2cc3ccccc3o2)C1 (stereo not drawn),-24%,?,-31%,13µM*,16µM*,?
CCC(=O)O[C@]1(C(=O)CO)CC[C@H]2[C@@H]3CCC4=CC(=O)CC[C@]4(C)[C@@H]3CC[C@@]21C,·,·,4%,·,·,·
O=[N+]([O-])c1ccc(NN=Cc2ccc(O)cc2O)nc1,-13%,i,?,2%,3.3µM*,?
O=C(Nc1ccc(F)cc1)C1CCCN(S(=O)(=O)c2cccc3cccnc23)C1 (stereo not drawn),-6%,?,-21%,-1%,-11%,-7%
Cc1cccc(Nc2nc(-c3ccccn3)cs2)n1,-35%,?,?,?,0.35µM*,0.32µM*
COc1ccc(-c2cc(C3C4C=CCCC4(C)C(=O)N3Cc3ccccc3)ccc2F)cc1 (stereo not drawn),-8%,·,·,11µM*,·,·
SMILES,HepG2 tox,ATXN viability,ATXN2 expr inh,TGFb SMAD3 inh,HT1080 IDH1KD tx,HT1080NT lethal
c1ccc(Nc2nc(NCc3ccco3)c3ccccc3n2)cc1,-77%,i,-31%,?,23µM*,21µM*
Cc1ccc(NC(=S)NNC(=O)c2c(Cl)c(C)nn2C)cc1,-24%,i,-4%,?,?,?
Cc1nc(NCc2cccc3c2OCO3)sc1-c1ccn(CC2CCCN(C)C2)n1 (stereo not drawn),·,i,·,·,·,·
CN1CCc2c(sc(NC(=O)c3ccc(S(=O)(=O)N4CCCCCC4)cc3)c2C(N)=O)C1,-20%,·,?,-1%,21µM*,23µM*
COC(=O)c1ccc(Oc2cc(C)nc(SC)n2)cc1,-12%,i,-20%,-1%,5.8µM*,?
COc1cccc(OCC(O)CN2CCC(CN3C(=O)c4cccc5cccc(c45)C3=O)CC2)c1 (stereo not drawn),14µM*,?,?,?,23µM*,18µM*
CC(C)=CCC[C@H](C)CC1Cc2[nH]c(=S)[nH]c(=O)c2C(c2ccc(Cl)cc2)O1 (stereo partly drawn),·,?,?,·,16µM*,?
Cc1ccc2nc(N3CC(=O)Nc4ccccc43)nc(-c3ccccc3)c2c1,-6%,i,-18%,0%,16µM*,18µM*
COC(=O)C1CCN(Cc2ccc3c(c2)CN(C(=O)c2cc(C)oc2C)CCO3)CC1,·,i,·,·,·,·
Clc1ccc2nccnc2c1,14µM*,·,·,?,·,·
Cc1cccc2c(=O)cc(CSc3ccccc3NC(=O)c3cccc(Br)c3)[nH]c12,-6%,18µM*,-7%,-18%,·,·
CC(C)c1nc2ccc(C(=O)NCc3ccc(F)cc3)cc2o1,-23%,·,·,1%,·,·
CCc1cccc(NC(=O)c2sc3nc[nH]c(=O)c3c2C)c1,-2%,·,·,-1%,·,·
CCC1C(=O)NCCN1Cc1ccc2c(c1)CN(Cc1cccc(OC)c1OC)CCO2 (stereo not drawn),·,i,·,·,·,·
OCC1OC(n2cnc3c(NCCc4ccccc4)ncnc32)C(O)C1O (stereo not drawn),-42%,i,35%,-17%,?,2.1µM*
O[C@H]1C[C@H](c2ccc(Cl)cc2)N(Cc2cccs2)C[C@@H]1n1cc(-c2ccc(F)cc2)nn1,-113%,·,32µM*,?,?,?
CCCN1C(=O)C(=O)c2cc(C)ccc21,7%,?,0%,4%,?,?
C=C1C=C(C)n2ncc(C(=O)N(CCc3ccccc3)Cc3ccccc3)c2N1,-51%,·,·,?,·,·
CCOc1cc(C(=O)NCc2ccc3c(c2)CCN3C(=O)c2ccc(F)cc2)cc(OCC)c1OCC,-25%,·,·,0%,·,·

# From PubChem
